# Test results taken from PubChem BioAssay.
# Where “and” joins values, the source holds several entries; their conditions need not be identical. Equal entries are not always repeated. Calls of active or inactive are those of the source.
# Tests used:
# [1] = tested on: Plasmodium falciparum Sir2 (PF13_0152, Sir2A); assay: pfSir2 binders on small-molecule microarrays, primary screen, biochemical, small-molecule microarray, 635 nm fluorescence (AID 1098); details: small-molecule microarray binding, fluorescence 635 nm; higher = more signal;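 note: score merges spot fluorescence intensity with its signal-to-noise ratio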
# [2] = small-molecule microarray binders of probe aDKK1, primary screen, biochemical, biotinylated probe, 635/667 nm fluorescence (AID 1099); details: higher = more signal;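 note: score merges 667nm spot fluorescence with signal to noise across triplicate slides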
# [3] = small-molecule microarray binders of probe aCHRDL2, primary screen, biochemical, biotinylated probe, 635/667 nm fluorescence (AID 1100); details: higher = more signal
# [4] = splicing luciferase reporter signal modulators, primary screen, spliceosome inhibition project, cell-based, HEK293, splice +/- reporter (AID 1101); details: luminescence, 24 h, higher = more signal, called active from +8 up or from −8 down;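 note: HEK293 cells carrying a splicing-competent luciferase reporter gene; test concentration not given here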
# [5] = target: Fibroblast growth factor 10 (Homo sapiens) (UniProt O15520); assay: FGF10 binders on small-molecule microarrays, primary screen, biochemical, small-molecule microarray, 635 nm fluorescence (AID 1102); details: FGF10 binding, fluorescence 635 nm, higher = more signal
# Fibroblast growth factor 10 (Homo sapiens), sequence (O15520 whole entry, looked up): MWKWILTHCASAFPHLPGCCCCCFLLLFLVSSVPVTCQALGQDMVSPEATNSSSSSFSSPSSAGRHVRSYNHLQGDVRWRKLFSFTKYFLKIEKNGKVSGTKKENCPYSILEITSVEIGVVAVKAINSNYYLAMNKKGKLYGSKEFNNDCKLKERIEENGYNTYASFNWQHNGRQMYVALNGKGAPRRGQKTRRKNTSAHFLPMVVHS
# [6] = tested on: glycogen synthase kinase-3 (GSK3A per assay name; protocol says GSK3B); assay: GSK3 binders on small-molecule microarrays, primary screen, biochemical, small-molecule microarray, 635 nm fluorescence, GSK3A (AID 1103); details: small-molecule microarray binding, fluorescence 635 nm; higher = more signal; note: the record names both GSK3A and GSK3B
# [7] = target: Epidermal growth factor receptor (Homo sapiens) (UniProt P00533); assay: EGFR binders on small-molecule microarrays, primary screen, biochemical, small-molecule microarray, 635 nm fluorescence (AID 1104); details: EGFR binding, higher = more signal;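 note: score merges 667 nm emission intensity with spot signal to noise over triplicate slides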
# Epidermal growth factor receptor (Homo sapiens), sequence (P00533 whole entry, looked up): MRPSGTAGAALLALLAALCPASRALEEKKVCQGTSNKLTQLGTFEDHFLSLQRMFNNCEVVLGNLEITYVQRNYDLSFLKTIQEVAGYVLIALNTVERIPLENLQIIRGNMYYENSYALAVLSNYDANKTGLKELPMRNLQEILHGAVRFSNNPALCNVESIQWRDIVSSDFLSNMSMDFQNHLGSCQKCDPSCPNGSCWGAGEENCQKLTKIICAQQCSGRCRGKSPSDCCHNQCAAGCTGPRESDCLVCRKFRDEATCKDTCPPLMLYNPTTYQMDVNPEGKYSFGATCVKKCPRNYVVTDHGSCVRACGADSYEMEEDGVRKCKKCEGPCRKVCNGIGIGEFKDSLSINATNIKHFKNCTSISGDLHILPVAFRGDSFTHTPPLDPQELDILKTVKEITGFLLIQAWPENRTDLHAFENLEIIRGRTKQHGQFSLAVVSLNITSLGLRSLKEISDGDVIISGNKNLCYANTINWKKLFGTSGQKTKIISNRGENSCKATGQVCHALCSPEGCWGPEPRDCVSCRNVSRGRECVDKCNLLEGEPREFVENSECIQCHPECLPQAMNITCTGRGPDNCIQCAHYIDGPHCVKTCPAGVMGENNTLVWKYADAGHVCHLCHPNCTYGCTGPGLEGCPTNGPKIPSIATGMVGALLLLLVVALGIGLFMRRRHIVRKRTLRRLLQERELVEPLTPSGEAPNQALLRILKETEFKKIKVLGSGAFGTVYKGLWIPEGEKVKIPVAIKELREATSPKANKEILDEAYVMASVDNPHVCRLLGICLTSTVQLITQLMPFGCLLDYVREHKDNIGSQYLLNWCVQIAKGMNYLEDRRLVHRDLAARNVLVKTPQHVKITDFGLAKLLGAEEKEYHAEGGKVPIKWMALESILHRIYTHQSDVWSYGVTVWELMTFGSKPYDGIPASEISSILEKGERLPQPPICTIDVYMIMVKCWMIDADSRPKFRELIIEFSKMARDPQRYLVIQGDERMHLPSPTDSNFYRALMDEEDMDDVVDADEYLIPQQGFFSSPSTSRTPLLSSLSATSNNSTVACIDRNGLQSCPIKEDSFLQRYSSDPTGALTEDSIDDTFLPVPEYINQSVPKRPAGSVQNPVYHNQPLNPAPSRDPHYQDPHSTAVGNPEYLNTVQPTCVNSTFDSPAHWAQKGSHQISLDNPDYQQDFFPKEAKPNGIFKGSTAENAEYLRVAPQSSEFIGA
# [8] = target: Follistatin-related protein 3 (Homo sapiens) (UniProt O95633); assay: FSTL3 binders on small-molecule microarrays, primary screen, biochemical, small-molecule microarray, 635 nm fluorescence (AID 1105); details: FSTL3 binding, higher = more signal;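 note: score merges emission near 667 nm and signal to noise per printed spot across three slides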
# Follistatin-related protein 3 (Homo sapiens), sequence (O95633 whole entry, looked up): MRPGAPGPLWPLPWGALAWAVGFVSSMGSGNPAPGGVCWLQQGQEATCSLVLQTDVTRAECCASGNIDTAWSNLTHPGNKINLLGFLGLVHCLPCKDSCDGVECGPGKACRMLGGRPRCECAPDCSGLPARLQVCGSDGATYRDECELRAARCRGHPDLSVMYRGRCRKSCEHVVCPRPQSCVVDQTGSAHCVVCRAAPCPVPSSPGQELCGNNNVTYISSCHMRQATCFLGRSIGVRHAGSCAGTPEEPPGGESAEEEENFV
# [9] = target: Dickkopf-related protein 1 (Homo sapiens) (UniProt O94907); assay: DKK1 binders on small-molecule microarrays, primary screen, biochemical, small-molecule microarray, 635 nm fluorescence scan (AID 1106); details: DKK1 binding, higher = more signal;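 note: score merges emission near 667 nm with signal to noise over three replicate slides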
# Dickkopf-related protein 1 (Homo sapiens), sequence (O94907 whole entry, looked up): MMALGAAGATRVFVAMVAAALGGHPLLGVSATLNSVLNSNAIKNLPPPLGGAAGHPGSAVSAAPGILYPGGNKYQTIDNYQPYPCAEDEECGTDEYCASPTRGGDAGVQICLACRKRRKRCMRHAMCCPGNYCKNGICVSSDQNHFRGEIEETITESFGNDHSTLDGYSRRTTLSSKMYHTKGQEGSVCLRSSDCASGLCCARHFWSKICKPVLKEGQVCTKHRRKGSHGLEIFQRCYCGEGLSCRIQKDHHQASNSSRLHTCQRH
# [10] = tested on: Inhibin beta A chain (activin A); assay: INHBA (activin A) binders on microarrays, primary screen, biochemical, small-molecule microarray, 635 nm fluorescence scan (AID 1107); details: small-molecule microarray binding, higher = more signal;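 note: mouse activin A protein probed at 4.33 µg/mL on printed slides; score merges bound-protein fluorescence near 667 nm with spot signal-to-noise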
# [11] = tested on: Human papillomavirus type 1a protein E7 (residues 44-93); assay: HPV1a E7 fragment binders on microarrays, primary screen, biochemical, small-molecule microarray, residues 44-93, 635 nm fluorescence (AID 1108); details: small-molecule microarray binding, fluorescence 635 nm; higher = more signal;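 note: E7 fragment applied at 1 µg/mL in TBST for 1 h at 4 C; score combines spot fluorescence with its signal to noise ratio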
# [12] = modulators of HCV replicon luciferase signal, primary screen, HCV replication inhibitor project, Huh7 cells, luciferase reporter (AID 1109); details: 48 h, higher = more signal;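 note: huh7 hepatoma cells harbouring a luciferase neomycin HCV replicon reporter; luciferase luminescence as measure of HCV replicon replication; test concentration not given here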
# [13] = target: Left-right determination factor 2 (Homo sapiens) (UniProt O00292); assay: LEFTY2 binders on small-molecule microarrays, primary screen, biochemical, small-molecule microarray, 635 nm fluorescence scan (AID 1110); details: LEFTY2 binding, higher = more signal
# Left-right determination factor 2 (Homo sapiens), sequence (O00292 whole entry, looked up): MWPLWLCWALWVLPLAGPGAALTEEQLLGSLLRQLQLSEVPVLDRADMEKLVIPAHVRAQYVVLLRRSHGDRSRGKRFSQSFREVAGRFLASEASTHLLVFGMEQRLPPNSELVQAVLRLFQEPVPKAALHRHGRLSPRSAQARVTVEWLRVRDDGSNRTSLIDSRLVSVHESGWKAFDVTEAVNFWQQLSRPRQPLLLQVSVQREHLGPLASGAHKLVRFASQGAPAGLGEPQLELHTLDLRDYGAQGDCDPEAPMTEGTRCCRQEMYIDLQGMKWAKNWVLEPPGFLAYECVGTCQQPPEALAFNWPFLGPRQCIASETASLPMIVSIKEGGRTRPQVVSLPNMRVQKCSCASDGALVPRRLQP
# [14] = target: Calmodulin-1 (Homo sapiens) (UniProt P0DP23); assay: CALM1 binders on microarrays, EGTA buffer, profiling panel, biochemical, small-molecule microarray, Cy5-labelled CALM1 (AID 1111); details: Cy5-CALM1 binding fluorescence, higher = more signal;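 note: labelled calmodulin applied in Tris saline Tween buffer holding calcium plus EGTA and DTT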
# [15] = target: Calmodulin-1 (Homo sapiens) (UniProt P0DP23); assay: calcium-bound CALM1 binders on microarrays, profiling panel, artefact control for SMM control-protein annotation, biochemical, small-molecule microarray, Cy5-labelled CALM1, plus calcium (AID 1112); details: Cy5-CALM1 binding fluorescence, higher = more signal;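 note: score merges spot fluorescence with signal to noise from triplicate slides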
# [16] = small-molecule microarray binders of probe aWnt5a, primary screen, biochemical, biotinylated probe, 635/667 nm fluorescence (AID 1113); details: higher = more signal;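 note: score merges 667 nm fluorescence intensity with signal-to-noise per printed feature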
# [17] = small-molecule microarray binders of probe aShh, primary screen, biochemical, biotinylated probe, 635/667 nm fluorescence (AID 1114); details: higher = more signal;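 note: probe is biotin-labelled aShh protein from a stem cell growth factor screen; measures binding of labelled protein to compounds printed on the slide; score merges feature fluorescence at 667 nm with signal-to-noise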
# [18] = small-molecule microarray binders of probe aNog, primary screen, biochemical, biotinylated probe, 635/667 nm fluorescence (AID 1115); details: higher = more signal;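 note: probe is biotinylated aNog protein used at 0.15 µg/mL for 1 h at 4 C; z-score combines 667 nm fluorescence of each spot with its signal to noise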
# [19] = target: Torsin-1A-interacting protein 1 (Homo sapiens) (UniProt Q5JTV8); assay: LAP1 binders from COS7 cell lysate, primary screen, small-molecule microarray, 635/667 nm fluorescence (AID 1116); details: COS7-hLAP1 lysate binding, 635 nm fluorescence, higher = more signal
# Torsin-1A-interacting protein 1 (Homo sapiens), sequence (Q5JTV8 whole entry, looked up): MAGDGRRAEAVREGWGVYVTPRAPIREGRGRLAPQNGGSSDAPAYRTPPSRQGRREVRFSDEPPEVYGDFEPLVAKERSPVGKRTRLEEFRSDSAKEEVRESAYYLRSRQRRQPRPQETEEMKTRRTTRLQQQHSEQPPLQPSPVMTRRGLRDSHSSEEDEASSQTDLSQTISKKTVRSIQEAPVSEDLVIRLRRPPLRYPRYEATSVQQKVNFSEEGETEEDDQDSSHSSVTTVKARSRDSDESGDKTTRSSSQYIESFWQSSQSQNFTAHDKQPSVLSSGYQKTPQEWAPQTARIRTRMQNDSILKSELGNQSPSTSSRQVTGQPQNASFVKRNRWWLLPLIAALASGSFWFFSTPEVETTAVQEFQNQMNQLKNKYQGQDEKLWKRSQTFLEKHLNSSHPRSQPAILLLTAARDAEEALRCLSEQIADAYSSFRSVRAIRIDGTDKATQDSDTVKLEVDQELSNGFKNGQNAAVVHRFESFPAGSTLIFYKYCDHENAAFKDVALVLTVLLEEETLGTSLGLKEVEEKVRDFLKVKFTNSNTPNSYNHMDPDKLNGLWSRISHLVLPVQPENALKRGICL
# [20] = target: Alpha-bungarotoxin (Bungarus multicinctus) (UniProt P60615); assay: alpha-bungarotoxin binders on microarray, profiling panel, artefact control for SMM control protein annotation, biochemical, small-molecule microarray, Alexa647 label, 635/667 nm fluorescence (AID 1117); details: alpha-BTX-A647 binding fluorescence, higher = more signal
# Alpha-bungarotoxin (Bungarus multicinctus), sequence (P60615 whole entry, looked up): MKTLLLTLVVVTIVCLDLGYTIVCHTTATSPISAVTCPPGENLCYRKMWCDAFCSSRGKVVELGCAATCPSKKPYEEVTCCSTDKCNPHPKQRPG
Structure (SMILES),composite z-score [1],composite z-score [2],composite z-score [3],z-score [4],composite z-score [5],composite z-score [6],composite z-score [7],composite z-score [8],composite z-score [9],composite z-score [10],composite z-score [11],z-score [12],composite z-score [13],composite z-score [14],composite z-score [15],composite z-score [16],composite z-score [17],composite z-score [18],composite z-score [19],composite z-score [20]
C=CC[C@H](O)c1ccc(OCCO)cc1,0.142 and -0.925,0.203 and -0.308,0.777 and 0.484,0.296 (inactive) and 2.7 (inactive),-0.603 and -0.328,-0.92 and -2.17,-0.883 and -0.455,-0.382 and -0.0904,-1.06 and -0.251,0.149 and 0.677,-0.664 and -3.44,-0.921 and 0.924,-0.774 and -0.827,-1.14 and -0.814,0.237 and 0.234,-0.176 and -0.139,-0.221 and -0.288,-0.0144 and 0.419,-0.24 and -1.3,2.4 and -0.101
CC(CO)N1C(=O)[C@@H]2C3C(=O)OCCC=C[C@H]3OC23C=CCN(C(C)(C)C)C(=O)[C@@H]13 (stereo not given in full),-0.117 and -0.15,-0.216 and 0.073,0.254 and 0.178,0.612 (inactive) and -0.541 (inactive),-0.941 and 0.229,-0.875 and 0.449,-0.839 and -0.726,-0.464 and 0.008,-0.476 and -0.008,0.298 and 1.11,-0.925 and -1,-0.319 and -0.502,-1.51 and -0.114,-0.286 and -0.991,1.02 and -1.03,-0.222 and -0.0584,-0.168 and -0.0553,-0.219 and -0.46,0.232 and 1.48,-2.94 and -0.198
CC[C@@H]1C(Sc2ccccc2)C(C(=O)O)[C@H](c2ccc(C)cc2)N1S(=O)(=O)c1ccc(C)cc1 (stereo not given in full),1.68 and 1.07,0.46 and -0.127,0.731 and 0.46,-0.0623 (inactive) and -0.895 (inactive),0.617 and 0.881,0.414 and 1.14,-0.233 and 0.267,0.437 and 0.874,-0.72 and 0.0831,0.653 and 0.302,1.1 and 1.34,-0.17 and -0.556,-0.311 and 0.047,1.98 and 1.65,0.345 and 0.527,0.138 and 0.155,0.108 and 0.116,0.942 and 0.002,1.06 and 1.19,0.836 and 1.14
Cc1cc2c(nc1C)CCCN2CC(C)ON=C[C@@H](C)[C@H](OCc1ccccc1)C(C)C (stereo not given in full),-0.146,-0.14,-0.499,0.332 (inactive),-0.375,-0.857,0.0333,-0.0161,0.227,0.622,-1.88,-1.26,0.339,-0.398,-0.304,-0.0125,-0.0035,0.0811,-0.0342,-0.0161
COC(=O)[C@@]1(Cc2ccc(OC)cc2)[C@H]2c3cc(C(=O)N(C)C)n(Cc4ccc(O)c(OC)c4)c3C[C@H]2CN1C(=O)c1ccccc1,1.17 and 1.27,0.714 and 0.773,1.08 and 0.94,-2.55 (inactive) and -2.51 (inactive),0.113 and 1.15,0.568 and -0.198,-0.14 and -0.143,0.418 and 0.592,-0.529 and -0.128,0.876 and 0.416,1.31 and 1.43,-1.33 and -1.83,-0.3 and -0.586,2.32 and 1.21,0.88 and 0.206,-0.208 and 0.201,-0.374 and 0.632,0.231 and 1.94,2.63 and 1.12,0.526 and 0.245
C=CCN(Cc1ccccc1)C(=O)C1N(c2c(Cl)cccc2CO)C(=O)C2C(C(=O)O)C3C=CC21O3 (stereo not given),-1.57 and -0.0019,0.059 and 0.175,0.845 and 1.19,-2.02 (inactive) and -0.804 (inactive),-0.944 and -1.32,-1.84 and -1.45,-1.91 and -1.77,-1.61 and -2.46,-2.28 and -1.9,-0.934 and -2.5,-2.6 and -0.99,-0.431 and -0.961,-3.36 and -2.65,-0.998 and -0.846,0.686 and 0.031,-0.215 and -0.291,-0.221 and -0.0866,-0.261 and -0.281,-0.74 and -0.831,-2.7 and -1.89
O=C1C[C@]2(c3ccc([N+](=O)[O-])cc3)C(=O)N(Cc3ccccc3)c3cc(CO)ccc3[C@H]2N1C1CCCCC1,-0.179 and 0.678,-0.153 and 1.26,-0.0948 and 0.78,0.0261 (inactive) and -0.478 (inactive),-0.225 and 0.994,1.11 and -0.148,0.079 and 0.291,0.413 and -0.017,-0.0921 and 0.434,0.4 and 0.359,0.986 and 0.622,-0.107 and -2.97,-1.1 and 0.586,-0.135 and 1.19,-0.195 and 0.163,-0.0546 and -0.0556,0.0611 and 0.393,-0.262 and 0.344,0.395 and -0.136,0.0277 and -0.0515
C=CCN(C(=O)C(c1cccs1)N(C(=O)/C=C\C(=O)O)c1ccc(CCO)cc1)c1ccc(OC)cc1 (stereo not given),-0.087 and -1.23,-0.26 and 0.0389,0.822 and 1.13,0.0213 (inactive) and 0.54 (inactive),-1.94 and -2.06,-1.57 and -1.13,-1.46 and -2.92,-1.38 and -2.79,-2.88 and -3.33,-1.56 and -1.86,-1.01 and -1.64,-0.465 and -0.171,-3 and -5.82,-0.453 and -1.54,0.742 and -0.222,-0.203 and -0.27,-0.0709 and -0.138,-0.541 and -0.126,-1.16 and -1.72,-0.664 and -2.33
O=C1NC(=O)C2C1C=CC(C(O)c1ccc([N+](=O)[O-])cc1)N2Nc1ccc(Cl)cc1Cl (stereo not given),0.59 and 0.0889,-0.0543 and 1.09,0.765 and 0.824,-1.06 (inactive) and -1.49 (inactive),0.945 and 0.229,0.0563 and 0.737,0.0939 and -0.12,0.272 and 0.132,0.0264 and -0.297,1.13 and 1.31,0.481 and -0.621,0.175 and -1.19,-0.176 and -0.0882,1.01 and 1.48,0.436 and 0.0078,-0.0566 and 0.0775,0.0326 and -0.241,1.94 and 2.12,1.9 and 1.62,1.18 and 1.56
C[N+](C)(C)CCCCNC(=O)[C@@H]1C[C@@H]2C(=O)N[C@@H](CCCC[N+](C)(C)C)C(=O)N2[C@@H]1c1cccc(OCCO)c1,1.03 and 0.616,0.0631 and 0.217,-0.0665 and 0.574,-0.21 (inactive) and 0.129 (inactive),1.51 and 1.4,1.35 and 0.785,1.33 and 0.0943,1.5 and 1.33,2.14 and 1.67,0.804 and -0.833,0.845 and 0.331,-0.552 and -0.848,1.59 and 1.49,-1.47 and -1.67,-2.01 and -0.543,-0.0758 and 0.048,0.23 and -0.0232,-0.12 and 0.0139,2.23 and 1.62,-0.257 and 1.62
